PubChem BioAssay (NCATS)
Values without a mark were called inactive. The call rests on the fitted dose curve; in most records, active means well fitted curve in the direction sought with a large enough effect; inconclusive means small, poorly fitted or top-dose-only effect, or another doubt; inactive means no such curve, though single readings can be large; an effect the other way counts as inactive or inconclusive. Results filed as inconclusive are left out.

tested on: not listed separately; test: Primary fluorescence-based thiol-reactive (MSTI) qHTS assay for identification of artifact compounds. (AID 1845221); conditions: MSTI thiol-reactivity probe, 1 h; series mostly up to 53.8 µM; activity change, negative = thiol reactive: at the top concentration;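 further: thiol-reactive compounds lower the probe fluorescence signal; nearly all actives have a fitted effect of over 65% in size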
Outline: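 qHTS titration of compound; 4 uM MSTI, PBS pH 7.4, 2% DMSO; 1 h RT, dark; fluorescence 525/598 nm; normalized to Acetyl-MSTI and MSTI; 4-parameter Hill fit.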

Compound	activity change, negative = thiol reactive
COC(=O)N1CCN(C(=O)Cc2ccc(Cl)c(Cl)c2)[C@@H](CN2CCCC2)C1	16.2%
COc1cc2c(cc1OC)[C@@]13CCN4CC5=CCO[C@H]6CC(=O)N2[C@H]1[C@H]6[C@H]5C[C@H]43	5.93% [at 25.6 µM]
C[C@H]1O[C@@H](O[C@H]2C[C@@H](O)[C@]3(CO)C4C(CC[C@]3(O)C2)[C@@]2(O)CC[C@H](C3=CC(=O)OC3)[C@@]2(C)C[C@H]4O)[C@@H](O)[C@@H](O)[C@H]1O (some centres not stated)	-10.9% [at 25.6 µM]
CC(CCc1ccc(O)cc1)O[C@@H]1O[C@H](CO[C@H]2OC[C@](O)(CO)[C@H]2O)[C@@H](O)[C@H](O)[C@H]1O (some centres not stated)	5.2% [at 25.6 µM]
CC(=O)OC1CC(O)C(C)(C)C2CC(OC(C)=O)C3(C)C(CCC4(C)C(c5ccoc5)C(=O)C5OC543)C12C (configuration not stated)	89.3% [at 25.6 µM]
N#CC(OC1OC(COC2OC(CO)C(O)C(O)C2O)C(O)C(O)C1O)c1ccccc1 (configuration not stated)	9.09% [at 25.6 µM]
CN(C(=O)Cc1ccccc1)C(CN1CCCC1)c1ccccc1 (configuration not stated)	-23.6%
CCN1CC2(COC)C3[C@@H](OC)C4C1C3(C1C[C@]3(O)[C@H](OC(=O)c5ccccc5)C1[C@]4(OC(C)=O)[C@@H](O)[C@@H]3OC)[C@H](OC)C[C@H]2O (some centres not stated)	36.5%
CCN1C[C@]2(COC)[C@H](O)C[C@H](OC)[C@]34[C@@H]5C[C@]6(O)[C@H](OC(=O)c7ccccc7)[C@@H]5[C@@](O)([C@H]([C@H](OC)[C@H]23)[C@@H]14)[C@@H](O)[C@@H]6OC	23.3%
C=CC(C)(O)CC/C=C(\C)C(=O)O[C@H]1[C@H](O)[C@@H](CO)O[C@@H](OC(=O)[C@]23CCC(C)(C)CC2C2=CCC4[C@@]5(C)CC[C@H](O[C@@H]6O[C@H](CO[C@@H]7OC[C@H](O)[C@H](O)[C@H]7O[C@@H]7OC[C@@H](O)[C@H](O)[C@H]7O)[C@@H](O)[C@H](O)[C@H]6O)C(C)(C)C5CC[C@@]4(C)[C@]2(C)CC3)[C@@H]1OC1OC(C)C(O[C@@H]2OC[C@@H](O)[C@H](O[C@@H]3OC[C@@H](O)[C@H](O)[C@H]3O)[C@H]2O)C(O)C1O (some centres not stated)	28.2% [at 11.5 µM]
CN(C)CCc1c[nH]c2ccc(CN3CCN(C)S3(=O)=O)cc12	-3.67%
CCCN1CCO[C@H]2c3cc(O)ccc3OC[C@@H]21	-12%
Cc1cccc(NC(=O)N[C@@H]2N=C(c3ccccc3)c3ccccc3N(C)C2=O)c1	579%
Cc1c(Cl)cccc1S(=O)(=O)Nc1nc(CC(=O)N2CCN(C)CC2)cs1	-8.4%
COC1CC(O[C@H]2CC[C@]3(C=O)C4CC[C@]5(C)[C@@H](C6=CC(=O)OC6)CC[C@]5(O)[C@@H]4CC[C@]3(O)C2)OC(C)C1O[C@@H]1O[C@H](CO)[C@@H](O)[C@H](O)[C@H]1O (some centres not stated)	20.4% [at 25.6 µM]
CN[C@H]1[C@H](O)[C@H](O[C@@H]2[C@@H](O)[C@H](O[C@H]3O[C@H]([C@H](C)O)[C@@H](O)[C@H](O)[C@H]3N)[C@@H](N)C[C@H]2N)OC[C@@]1(C)O	-6.02%
C=C[C@H]1CN2CC[C@H]1C[C@@H]2[C@@H](O)c1ccnc2ccccc12	40.1%
Cc1cn(C[C@H](N)C(=O)O)c(=O)n(Cc2cc(-c3ccccc3)sc2C(=O)O)c1=O	-10.4%
C[C@@](O)(COc1ccc(C#N)cc1)C(=O)Nc1ccc(C#N)c(C(F)(F)F)c1	104%

tested on: Nanoluciferase (engineered Oplophorus gracilirostris luciferase); test: Primary Nanoluciferase (NLuc) qHTS assay for identification of artifact compounds. (AID 1845222); conditions: NLuc-conditioned medium, Nano-Glo luminescence, 5 min; series mostly up to 54.1 µM; activity, negative = inhibition: at the top concentration;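 further: NLuc secreted into diluted conditioned medium of S16 cells; 0% = DMSO and -100% = no enzyme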
Outline: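 Using secreted nanoluciferase in S16 culture medium (0.22 um filtered, 1:55 dilution), compounds were preincubated 15 min at RT. Signal was generated with Nano-Glo reagent (1:100) over 5 min.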

Compound	activity, negative = inhibition
COC(=O)N1CCN(C(=O)Cc2ccc(Cl)c(Cl)c2)[C@@H](CN2CCCC2)C1	2.15%
COc1cc2c(cc1OC)[C@@]13CCN4CC5=CCO[C@H]6CC(=O)N2[C@H]1[C@H]6[C@H]5C[C@H]43	0% [at 25.7 µM]
C[C@H]1O[C@@H](O[C@H]2C[C@@H](O)[C@]3(CO)C4C(CC[C@]3(O)C2)[C@@]2(O)CC[C@H](C3=CC(=O)OC3)[C@@]2(C)C[C@H]4O)[C@@H](O)[C@@H](O)[C@H]1O (some centres not stated)	0% [at 25.7 µM]
CC(CCc1ccc(O)cc1)O[C@@H]1O[C@H](CO[C@H]2OC[C@](O)(CO)[C@H]2O)[C@@H](O)[C@H](O)[C@H]1O (some centres not stated)	1.34% [at 25.7 µM]
CC(=O)OC1CC(O)C(C)(C)C2CC(OC(C)=O)C3(C)C(CCC4(C)C(c5ccoc5)C(=O)C5OC543)C12C (configuration not stated)	-1.23% [at 25.7 µM]
N#CC(OC1OC(COC2OC(CO)C(O)C(O)C2O)C(O)C(O)C1O)c1ccccc1 (configuration not stated)	-1.69% [at 25.7 µM]
COC(=O)[C@@]12C(=O)C(C)C(=O)[C@]1(C)C(C)=C[C@H]1[C@]3(C=O)CC[C@H](OC(C)=O)C(C)(C)[C@H]3CC[C@@]12C (some centres not stated)	-5.15% [at 25.7 µM]
CN(C(=O)Cc1ccccc1)C(CN1CCCC1)c1ccccc1 (configuration not stated)	1.97%
CCN1CC2(COC)C3[C@@H](OC)C4C1C3(C1C[C@]3(O)[C@H](OC(=O)c5ccccc5)C1[C@]4(OC(C)=O)[C@@H](O)[C@@H]3OC)[C@H](OC)C[C@H]2O (some centres not stated)	4.88%
CC1C/C=C/C(O)C(O)CC/C=C/c2cc(O)cc(O)c2C(=O)O1 (configuration not stated)	-2.22%
CCC1NC(=O)C2C(Cl)C(Cl)CN2C(=O)C(C(C)O)NC(=O)CC(c2ccccc2)NC(=O)C(CO)NC1=O (configuration not stated)	-3.09% [at 25.7 µM]
CCN1C[C@]2(COC)[C@H](O)C[C@H](OC)[C@]34[C@@H]5C[C@]6(O)[C@H](OC(=O)c7ccccc7)[C@@H]5[C@@](O)([C@H]([C@H](OC)[C@H]23)[C@@H]14)[C@@H](O)[C@@H]6OC	1.73%
COc1cc(C(=O)O[C@H]2[C@@H]3C=CO[C@@H](O[C@@H]4O[C@H](CO)[C@@H](O)[C@H](O)[C@H]4O)[C@@H]3[C@@]3(CO)O[C@@H]23)ccc1O	-1.57% [at 25.7 µM]
C=CC(C)(O)CC/C=C(\C)C(=O)O[C@H]1[C@H](O)[C@@H](CO)O[C@@H](OC(=O)[C@]23CCC(C)(C)CC2C2=CCC4[C@@]5(C)CC[C@H](O[C@@H]6O[C@H](CO[C@@H]7OC[C@H](O)[C@H](O)[C@H]7O[C@@H]7OC[C@@H](O)[C@H](O)[C@H]7O)[C@@H](O)[C@H](O)[C@H]6O)C(C)(C)C5CC[C@@]4(C)[C@]2(C)CC3)[C@@H]1OC1OC(C)C(O[C@@H]2OC[C@@H](O)[C@H](O[C@@H]3OC[C@@H](O)[C@H](O)[C@H]3O)[C@H]2O)C(O)C1O (some centres not stated)	1.73% [at 11.6 µM]
CN(C)CCc1c[nH]c2ccc(CN3CCN(C)S3(=O)=O)cc12	-7.17%
CC(=O)O[C@H]1C[C@@H](OC(C)=O)C(C)(C)C2C[C@@H](O)[C@]3(C)C(CC[C@@]4(C)[C@H](C5=CC(=O)OC5O)C[C@H]5O[C@]543)[C@]21C (some centres not stated)	0.885% [at 25.7 µM]
CC1=CC2/C=C(\C)CCC(O)C3OC(C)(C)OC3CC(=O)OC23C(=O)NC(CC(C)C)C3C1C (configuration not stated)	-8.26% [at 25.7 µM]

Compound	activity, negative = inhibition
CCCN1CCO[C@H]2c3cc(O)ccc3OC[C@@H]21	3.13%
CN1C(=O)c2ccccc2NC(=O)[C@]12O[C@@H]2c1ccccc1	-2.03%
C[C@@]1(C(=O)O)CC[C@]2(C)CC[C@]3(C)C4=CC(=O)c5cc(O)c(O)cc5[C@]4(C)CC[C@@]3(C)[C@@H]2C1	0% [at 25.7 µM]
CN1C(=O)c2ccccc2NC(=O)C1Cc1ccccc1 (configuration not stated)	-0.933%
COC1CC(O[C@H]2CC[C@]3(C=O)C4CC[C@]5(C)[C@@H](C6=CC(=O)OC6)CC[C@]5(O)[C@@H]4CC[C@]3(O)C2)OC(C)C1O[C@@H]1O[C@H](CO)[C@@H](O)[C@H](O)[C@H]1O (some centres not stated)	2.35% [at 25.7 µM]
CCc1[nH]c2ccc(OC)cc2c1CCN(C)C	-4.12%
COC(=O)C1(C)CCC(O)C2(C)c3cc(O)c(C(C)C)cc3C(O)C(OC(C)=O)C12 (configuration not stated)	3.43% [at 25.7 µM]
COCC1OC(=O)c2coc3c2C1(C)C1=C(C3=O)C2CCC(=O)C2(C)CC1O (configuration not stated)	4.23%
CN[C@H]1[C@H](O)[C@H](O[C@@H]2[C@@H](O)[C@H](O[C@H]3O[C@H]([C@H](C)O)[C@@H](O)[C@H](O)[C@H]3N)[C@@H](N)C[C@H]2N)OC[C@@]1(C)O	-2.99%
CC(C)(O)[C@H]1O[C@H]2CC[C@@]3(C)[C@@](O)(CC[C@H]4Cc5c([nH]c6ccccc56)[C@@]43C)C2=CC1=O	-2.02% [at 25.7 µM]
C=C[C@H]1CN2CC[C@H]1C[C@@H]2[C@@H](O)c1ccnc2ccccc12	-1.21%
Cc1cn(C[C@H](N)C(=O)O)c(=O)n(Cc2cc(-c3ccccc3)sc2C(=O)O)c1=O	-0.545%
COC1CC(OC2CCC3(C)C(CCC4C3CCC3(C)C(C5=CC(=O)OC5)C(OC(C)=O)CC43O)C2)OC(C)C1OC1OC(CO)C(O)C(O)C1O (configuration not stated)	2.6% [at 25.7 µM]
C[C@@](O)(COc1ccc(C#N)cc1)C(=O)Nc1ccc(C#N)c(C(F)(F)F)c1	0%
C[C@@H]1C(=O)O[C@H]2[C@H](O)[C@@]34[C@@H]5OC(=O)[C@@]3(O[C@@H]3OC(=O)[C@@H](O)[C@@]34[C@H](C(C)(C)C)[C@H]5O)[C@@]12O	0.206% [at 25.7 µM]
COC1CC(=O)C23C(=O)NC(CC(C)C)C2C(C)=C(C)C(OO)C3/C=C(\C)CCC(O)C1O (configuration not stated)	4.94% [at 25.7 µM]
